Experimental data: ChEMBL document CHEMBL3988442, “University of Dundee, Small-Polar-MMV Screening Library” (2021)
In all, about 48,000 compounds went through this assay and about 13,000 (27%) showed an effect of 50% or more. The list shows a part of the results.

What follows are compounds tested on Wolbachia pipientis (assay: Anti-Wolbachia Cell-Based Screen). Conditions: 5 µM.
Format: functional
Design: scale not given: in the data most compounds retested in dose-response had high values
CCN(CCN1CCCCCC1)C(=O)COc1cccnc1 was tested, and the “Percent Effect” value was -15.49%. With CN(C)C(=O)CN1CC=C(c2cnn(Cc3ccccc3)c2)CC1 the “Percent Effect” value was 99.64%. In the case of Cc1cc(CN2C[C@@H]3COC[C@]3(CNS(C)(=O)=O)C2)no1.O=C(O)C(F)(F)F, the “Percent Effect” value is reported as -0.4635%. CN1CCN(C(=O)Cc2ccc(S(=O)(=O)C(F)F)cc2)CC1 was tested, and the “Percent Effect” value was 3.1%. With Cl.Cl.c1ccc(COC[C@H]2CCC[C@@]23CNCCO3)nc1 the “Percent Effect” value was 88.66%. For CCn1cc(C2=CCN(CCCOc3ccccc3)CC2)cn1, the “Percent Effect” value was 20.1%. CC(C)N1CCCC(Cc2nccnc2Cl)CC1 (configuration not stated) was tested, and the “Percent Effect” value was 83.32%. With Cl.O=C(C1CCCCC1)N1CC2(CCNCC2)C1 the “Percent Effect” value was -23.98%. With O=C(O)C(F)(F)F.O=C(O)C(F)(F)F.c1cncc(OC[C@]23COC[C@H]2CN(C2CCOCC2)C3)c1 the “Percent Effect” value was 108.8%. In the case of CC1CCN(C[C@H]2CN3CC[C@H]2C[C@@H]3CNC(=O)Nc2ccsc2)CC1, the “Percent Effect” value is reported as 0.4847%. For CN1C(Cn2cccn2)C[C@@H]2CN(Cc3ccccn3)CC[C@@H]21.O=C(O)C(F)(F)F.O=C(O)C(F)(F)F.O=C(O)C(F)(F)F.O=C(O)C(F)(F)F (some centres not stated), the “Percent Effect” value was 100.1%. CCN1CC2(CC1=O)CN(Cc1ccccn1)CCN(C(C)=O)C2.O=C(O)C(F)(F)F.O=C(O)C(F)(F)F (configuration not stated) was tested, and the “Percent Effect” value was 108.4%. CCN1CCN(c2ccc(C(=O)NCCOC)cc2F)CC1 was tested, and the “Percent Effect” value was -17.47%. With CC(C)=CCN1C[C@H]2CC[C@@H]1CN(C(=O)CSc1ccncc1)C2 the “Percent Effect” value was 19.74%. With O=C(Cc1ccsc1)N1C[C@@H]2OCCN(CC3CC3)[C@@H]2C1.O=C(O)C(F)(F)F the “Percent Effect” value was -8.837%. For O=C(O)C(F)(F)F.c1cnc(N2CCO[C@H]3CN(Cc4csnn4)C[C@H]32)nc1, the “Percent Effect” value was -24.49%. With COCCN1C[C@H]2CC[C@@H]1CN(Cc1ccc3ccccc3n1)C2 the “Percent Effect” value was 26.94%. For Cc1nc(N2C[C@H]3CC[C@@H](C2)N3)nc2cc(S(C)(=O)=O)ccc12, the “Percent Effect” value was 4.923%. In the case of CCOCC(O)CN1CCN(C(=O)Cc2ccccc2C)CC1 (configuration not stated), the “Percent Effect” value is reported as -8.235%. For Cc1cc(CN2CCN3C[C@H](c4ccccc4)[C@@H](CO)[C@H]3C2)on1, the “Percent Effect” value was 124.7%. For CN(C)C(=O)CN1C[C@@H]2OCCN(c3ncc(F)cn3)[C@@H]2C1, the “Percent Effect” value was 104.1%. CC(C)CN1CCC2(COCc3cnc(-c4ccccc4)nc32)C1.O=C(O)C(F)(F)F (configuration not stated) was tested, and the “Percent Effect” value was 105.5%. With CCn1ccnc1CN1CCNCC1C.Cl.Cl (configuration not stated) the “Percent Effect” value was 0.9214%. With CN(C)C[C@@H]1C[C@@H]2CN(c3ncc(F)cn3)CC[C@@H]2N1C.O=C(O)C(F)(F)F.O=C(O)C(F)(F)F.O=C(O)C(F)(F)F the “Percent Effect” value was -18.44%. For CN1CCc2nc3c(c(N)c2C1)CCCN3C, the “Percent Effect” value was 105.5%. With Cc1cccc(CN2C[C@@H](NC(=O)C3CC3)[C@H]3OCCC[C@H]32)n1.O=C(O)C(F)(F)F.O=C(O)C(F)(F)F the “Percent Effect” value was -26.04%. In the case of Cn1cnc(S(=O)(=O)N2C[C@H]3CN(Cc4cccnc4)C[C@H]3C2)c1.O=C(O)C(F)(F)F.O=C(O)C(F)(F)F.O=C(O)C(F)(F)F, the “Percent Effect” value is reported as -11.02%.
